# Laboratory results from PubChem BioAssay (NCI).
# The panel holds about 79,000 compounds, 15% with a hit somewhere; the sample as a whole holds those more often. A number with no mark means an inactive call. Calls of active or inactive are those of the source. Cut-off read from the data, not from the text of the source: active = growth inhibition above about 70%; inactive = the rest.
# Assays:
# [1] = NCI Yeast Anticancer Drug Screen. Data for the rad50 strain (AID 155);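 note: 0% = growth of vehicle-only cultures of the same strain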; settings: S. cerevisiae rad50 strain growth inhibition; at 50.0 µM; hits give high values
# In short: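 Growth of the mutant yeast was measured after compound exposure and referenced to vehicle-treated cultures.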
# [2] = NCI Yeast Anticancer Drug Screen. Data for the sgs1 mgt1 strain (AID 161);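 note: 0% = growth of cultures given vehicle only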; settings: S. cerevisiae sgs1 mgt1 strain, at 50.0 µM, hits give high values
# In short: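 This yeast growth screen uses a strain with defined DNA-repair lesions; compound-treated growth is compared with vehicle-treated growth.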
# [3] = NCI Yeast Anticancer Drug Screen. Data for the cln2 rad14 strain (AID 165);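 note: 0% = growth equal to vehicle treated cultures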; settings: S. cerevisiae cln2 rad14 strain, at 50.0 µM, hits give high values
# In short: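 Growth inhibition, relative to vehicle-treated controls, is the read-out. The test organism is a yeast strain with defined genetic alterations, cln2 rad14.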
# [4] = NCI Yeast Anticancer Drug Screen. Data for the bub3 strain (AID 167); settings: S. cerevisiae bub3 mutant strain, at 50.0 µM, hits give high values
# In short: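 Whole-cell yeast assay. The mutant strain was incubated with compounds, and growth inhibition was determined by comparison with vehicle-treated cells.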
# [5] = NCI Yeast Anticancer Drug Screen. Data for the mlh1 rad18 strain (AID 175); settings: S. cerevisiae mlh1 rad18 strain growth inhibition; at 50.0 µM; hits give high values
# In short: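 Cells of a genetically altered yeast strain, deficient in DNA damage repair, were treated with compound. Their growth was then compared with that of vehicle-treated cultures to give inhibition.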
SMILES,growth inhibition [1],growth inhibition [2] [%],growth inhibition [3] [%],growth inhibition [4] [%],growth inhibition [5] [%]
CCc1nnc(CC)n1NC(=O)Nc1ccc(C)cc1,-5.1%,-3.75,7.05,-7.65,1.25
O=[N+]([O-])c1c(Cl)cc(Cl)c([N+](=O)[O-])c1-c1ccccc1,-17.1%,-14.3,7.75,14.2,-31.7
N#Cc1ccc2c(c1)Sc1ccccc1N2,7.5%,-2.9,-43.4,-31,21.7
O=C1CC2c3ccccc3C(O)(CC1=O)c1ccccc12,16.2%,11.7,15.2,-16.6,19.2
CCCCCO/C=C/CN1CCOCC1,8.85%,3.1,-8.5,11.8,-3.2
NS(=O)(=O)c1ccc(NC2(C(=O)O)CCCC2)cc1,-18.4%,-0.9,-9.4,-38.5,-21.5
OC12C=CC(CCCC1)O2 (stereo not given),0.35%,-7.4,3.2,10.3,4.9
COc1cc(C2c3cc4c(c(OC(=O)c5ccccn5)c3CC3COC(=O)C32)OCO4)cc(OC)c1OC (stereo not given),8.1%,11.6,-9.5,13,34
Nc1cccc(CNC(=O)COc2ccc(Cl)cc2C(=O)O)c1,-0.9%,-2.7,-7.6,18.4,10.4
CCN(CC)c1cc2c(cc1Br)-c1ccccc1C2=O,4%,5.7,52.2,7.95,36
CC(=O)NC(=O)C(C(C)=O)c1ccccc1 (stereo not given),-5.8%,-7.35,12.8,-7.75,-10.9
CC1=NC2c3c(-c4ccc(Cl)cc4)cn(-c4ccc(C)cc4)c3N=CN2N1 (stereo not given),7.75%,-16.6,15.8,0.5,-1.6
Cn1cc(Cc2ccc(-c3ccccc3)cc2)c(=O)c(Cc2ccc(-c3ccccc3)cc2)c1,30.6%,-2.9,12.5,3.9,27.8
O=C(OCC1OC=C(OC(=O)c2ccccc2)C1OC(=O)c1ccccc1)c1ccccc1 (stereo not given),91.8% (active),32.3,24.9,-1.85,60
CC(C)(CO)C(O)C(=O)NCCO (stereo not given),14.8%,6.05,5.15,3.3,-10.4
CC1OC(c2cccc([N+](=O)[O-])c2)OCC1(C)C (stereo not given),-14.7%,-4.9,-32.6,15.1,-16.6
O=c1c2n[nH]nc2nc2n1CC(c1ccccc1)S2 (stereo not given),-73.7%,-15.6,-3.2,-16.2,-20.9
CCSCCC(Nc1ncnc2nc[nH]c12)C(=O)O (stereo not given),-17.8%,-5.65,-17,-4.8,-19.4
COCCCNC(=O)C1C(=O)C(=O)N(CCCOC)C1=O (stereo not given),-2.35%,-15.8,13.2,-5,-10.6

SMILES,growth inhibition [1],growth inhibition [2] [%],growth inhibition [3] [%],growth inhibition [4] [%],growth inhibition [5] [%]
CCCC1(C)OCC(C)([N+](=O)[O-])CO1 (stereo not given),-26%,-3.25,-22.4,-24,10.8
O=[N+]([O-])/C(Cl)=C(/C(Cl)=C(Cl)Cl)N1CCOCC1,5.55%,44,6.35,23.9,11.7
CCCCCC/C=C/CCCCCCCC(=O)O,3.15%,5.3,-9.9,-1.75,-16.9
CCOC(=O)CCCC(=O)N(CC(=O)OCC)Cc1ccccc1,2.6%,13.2,-4.9,5,-5.85
CC(=O)Nc1ccc(S(=O)(=O)[N-]C2C(=O)c3ccccc3C(=O)C2[n+]2ccccc2)cc1 (stereo not given),25.4%,28,-0.35,27.8,-1.8
CSC(=Nc1ccc([N+](=O)[O-])cc1C#N)NC(=O)c1ccccc1,-28.2%,-29.1,-15.1,-16.8,9.55
CO/C=C1/CCc2c(ccc3cc(OC)ccc23)C1=O,-1.5%,10.5,-0.8,3.2,-6.55
Cc1ccc(Cl)cc1NC(=O)Nc1cc(Cl)c(Cl)cc1C,3.55%,43.5,-2.5,45.9,33.3
CC1=CC(OC2CCCCO2)CC(C)(C)C1 (stereo not given),-5.2%,-11,-16.4,0.05,-5.15
BrC/C(=N\N1CCCCC1)c1ccc(Br)cc1,6.55%,-8.05,24.6,16.6,14
COc1ccc(COCC[C@H](C)OC2OC(CO)C(O)C(O)C2O)cc1 (stereo not given in full),13.9%,-12.9,-6.2,5.25,-71
O=C(CCN1CCCC1)Nc1ccc2sc3ccccc3c(=O)c2n1,38.5%,8.75,9.7,16.6,10.6
Cn1c(=O)c(CC(O)C(Cl)(Cl)Cl)nc2ccccc21 (stereo not given),20.6%,3.4,3.75,18.9,31.7
O=C1CN(C=C2C(=O)NC(=O)NC2=O)C(=S)N1,-53.8%,-43,-36.7,-22.3,-71.2
CCOC(=O)c1nc(SC)sc1NC(=O)c1ccc([N+](=O)[O-])cc1,-11%,-30.8,27.1,-14.7,-21.6
O=C1c2ccccc2-c2ccc(-c3ccc4c5c(cccc35)C(=O)c3ccccc3-4)c3cccc1c23,-21.9%,-7.9,-0.85,-31.3,-34.2
O=C1NN(c2ccccc2)CCO1,-2.45%,-5.25,-18.6,0.1,2.15
CCCCCCCCC1CCC(=O)O1 (stereo not given),19.8%,16.7,7.45,7.25,9
Cc1cccc(C)c1N1C(=O)C(=O)C(c2nc3ccccc3s2)C(=Nc2cccc3c(=O)[nH][nH]c(=O)c23)C1=O (stereo not given),30.5%,17.6,23.2,0.95,23.7
